Here are results for five molecules from PubChem BioAssay.

Structures are written as SMILES. Calls of active or inactive are those of the source.

Test [1] in a line: small molecules captured by biotinylated probe aFSTL3 – biochemical, small-molecule microarray, fluorescence 635/667, stem cell growth factor project, primary screen (AID 1064).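 Note: measures binding of the biotinylated anti-FSTL3 antibody to printed compounds.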 The following applies: higher = more signal.
Test [2] can be described thus: binders from COS7 lysate, DM2A8 probe, primary screen, torsin A project, cell lysate, small-molecule microarray, fluorescence 635/667 (AID 1065). To be noted: higher = more signal, COS7 lysate expressing mutant human TOR1A.
A short description of test [3]: small molecules captured by biotinylated probe aFGF2 – biochemical, small-molecule microarray, fluorescence 635/667, stem cell growth factor project, primary screen (AID 1067).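 Note: measures binding of biotinylated aFGF2 protein to printed compounds on slides; z-score merges feature fluorescence and signal-to-noise across triplicate slides.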 The following applies: higher = more signal.
The nature of test [4]: small molecules captured by biotinylated probe aFGF10 – biochemical, small-molecule microarray, fluorescence 635/667, stem cell growth factor project, primary screen (AID 1071).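 Note: score merges 667 nm spot intensity and signal to noise from triplicate slides.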 The following applies: higher = more signal.
Test [5] has as its target Neurogenic locus notch homolog protein 2 (Homo sapiens) (UniProt Q04721). Briefly: small molecules binding Notch2 protein – biochemical, small-molecule microarray, 635 nm fluorescence, stem cell growth factors, primary screen (AID 1073). To be noted: higher = more signal.
Test [6] has as its target Pro-neuregulin-1, membrane-bound isoform (Homo sapiens) (UniProt Q02297). In words: small molecules binding neuregulin-1 protein – biochemical, small-molecule microarray, fluorescence 635/667, psychiatric disease protein project, primary screen (AID 1075).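 Note: score combines 667 nm spot fluorescence with signal to noise.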 To be noted: NRG1 binding, 635 nm fluorescence, higher = more signal.
The subject of test [7] is Neuregulin-1 EGF-like domain. Briefly: small molecules binding NRG1 EGF domain – biochemical, small-molecule microarray, 635 nm fluorescence, primary screen (AID 1081).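 Note: binding of the protein to compounds printed on small-molecule microarray slides.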 The following applies: higher = more signal.
Test [8] is described as follows: FRG1 expression reporter modulators in myotubes – cell-based, C2C12 myotubes, firefly/Renilla luciferase, luminescence, FRG1 inhibition for FSHD, primary screen (AID 1084). The following applies: FRG1 promoter luciferase, higher = more signal, called active from +8 up or from −8 down.
Test [9] in a line: small molecules captured by biotinylated probe aFST – biochemical, small-molecule microarray, fluorescence 635/667, stem cell growth factor project, primary screen (AID 1086).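 Note: score merges 667 nm fluorescence with signal-to-noise of each printed compound spot.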 To be noted: higher = more signal.
The nature of test [10]: binders of probe aHhip on microarray, primary screen, stem cell growth factor project, biochemical, small-molecule microarray, fluorescence 635/667 (AID 1087).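 Note: score merges spot fluorescence at 667nm with spot signal to noise ratio.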 The following applies: higher = more signal.
Test [11] relates to PRMT1 (protein arginine N-methyltransferase 1). In words: small molecules binding arginine methyltransferase PRMT1 – biochemical, small-molecule microarray, 635 nm fluorescence, primary screen (AID 1088).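 Note: binding of Prmt1 protein to compounds spotted on small-molecule microarray slides.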 The following applies: higher = more signal.
The nature of test [12]: growth effects on S. cerevisiae YJM789 – YJM789 clinical isolate, OD600, 24 h, basal, primary screen (AID 1089).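 Note: growth of clinical yeast isolate S. cerevisiae YJM 789 seeded 1000 cells per well; test concentration not given here.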 To be noted: higher = more signal, called active from +8 up or from −8 down.
The nature of test [13]: S. pombe growth modifiers, basal conditions – strain 972, OD600, 24 h, no modulator, primary screen (AID 1090).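 Note: basal condition with compound alone and no growth modifier present; test concentration not given here.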 The following applies: S. pombe 972 growth, higher = more signal, called active from +8 up or from −8 down.
Test [14] in a line: budding yeast growth modifiers under rapamycin – strain BY4716, OD600, 96 h, primary screen (AID 1091). Note: test concentration not given here. The following applies: S. cerevisiae BY4716 + rapamycin, higher = more signal, called active from +8 up or from −8 down.
Test [15] addresses Torsin-1A-interacting protein 2 (Homo sapiens) (UniProt Q8NFQ8). Briefly: small molecules binding lysate-expressed LULL1 – cell lysate, human LULL1 lysate, 635/667 nm fluorescence, primary screen (AID 1092).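 Note: probe is lysate of COS7 cells overexpressing human LULL1; score merges per-feature 667 nm fluorescence with signal-to-noise.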 The following applies: small-molecule microarray, hLULL1 lysate binding, 635 nm fluorescence; higher = more signal.
Test [16] can be described thus: optical density change of DRC41 E. coli – strain DRC41, OD650, 24 h, E. coli filamentation project, primary screen (AID 1093).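 Note: MC1000 strain lacking acrAB efflux and sulA so SOS filamentation is blocked; test concentration not given here.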 To be noted: E. coli DRC41 growth, higher = more signal, called active from +8 up or from −8 down.
Test [17] in a line: probe aLefty2 binding to arrayed compounds – biochemical, biotinylated probe, 635/667 nm fluorescence, primary screen (AID 1094).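 Note: score merges spot fluorescence near 667 nm with spot signal-to-noise ratio.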 The following applies: small-molecule microarray, higher = more signal.
Test [18] relates to Noggin (protein binding on small-molecule microarray). In words: small molecules binding Noggin protein – biochemical, 635/667 nm fluorescence, primary screen (AID 1095).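 Note: score merges 667 nm feature fluorescence with signal to noise over triplicate slides.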 To be noted: 635 nm fluorescence, higher = more signal.
For test [19], the target named is Neurogenic locus notch homolog protein 3 (Homo sapiens) (UniProt Q9UM47). In words: small molecules binding NOTCH3 protein – biochemical, 635/667 nm fluorescence, primary screen (AID 1096). The following applies: small-molecule microarray, 635 nm fluorescence, higher = more signal.
The nature of test [20]: probe aEGFR binding to arrayed compounds – biochemical, biotinylated probe, 635/667 nm fluorescence, primary screen (AID 1097).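 Note: probe is a biotinylated anti-EGFR antibody binding compounds printed on slides; score combines fluorescence near 667 nm and signal to noise of each spot.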 The following applies: small-molecule microarray, higher = more signal.

Sequence of Neurogenic locus notch homolog protein 2 (Homo sapiens) (Q04721 whole entry, looked up, canonical isoform): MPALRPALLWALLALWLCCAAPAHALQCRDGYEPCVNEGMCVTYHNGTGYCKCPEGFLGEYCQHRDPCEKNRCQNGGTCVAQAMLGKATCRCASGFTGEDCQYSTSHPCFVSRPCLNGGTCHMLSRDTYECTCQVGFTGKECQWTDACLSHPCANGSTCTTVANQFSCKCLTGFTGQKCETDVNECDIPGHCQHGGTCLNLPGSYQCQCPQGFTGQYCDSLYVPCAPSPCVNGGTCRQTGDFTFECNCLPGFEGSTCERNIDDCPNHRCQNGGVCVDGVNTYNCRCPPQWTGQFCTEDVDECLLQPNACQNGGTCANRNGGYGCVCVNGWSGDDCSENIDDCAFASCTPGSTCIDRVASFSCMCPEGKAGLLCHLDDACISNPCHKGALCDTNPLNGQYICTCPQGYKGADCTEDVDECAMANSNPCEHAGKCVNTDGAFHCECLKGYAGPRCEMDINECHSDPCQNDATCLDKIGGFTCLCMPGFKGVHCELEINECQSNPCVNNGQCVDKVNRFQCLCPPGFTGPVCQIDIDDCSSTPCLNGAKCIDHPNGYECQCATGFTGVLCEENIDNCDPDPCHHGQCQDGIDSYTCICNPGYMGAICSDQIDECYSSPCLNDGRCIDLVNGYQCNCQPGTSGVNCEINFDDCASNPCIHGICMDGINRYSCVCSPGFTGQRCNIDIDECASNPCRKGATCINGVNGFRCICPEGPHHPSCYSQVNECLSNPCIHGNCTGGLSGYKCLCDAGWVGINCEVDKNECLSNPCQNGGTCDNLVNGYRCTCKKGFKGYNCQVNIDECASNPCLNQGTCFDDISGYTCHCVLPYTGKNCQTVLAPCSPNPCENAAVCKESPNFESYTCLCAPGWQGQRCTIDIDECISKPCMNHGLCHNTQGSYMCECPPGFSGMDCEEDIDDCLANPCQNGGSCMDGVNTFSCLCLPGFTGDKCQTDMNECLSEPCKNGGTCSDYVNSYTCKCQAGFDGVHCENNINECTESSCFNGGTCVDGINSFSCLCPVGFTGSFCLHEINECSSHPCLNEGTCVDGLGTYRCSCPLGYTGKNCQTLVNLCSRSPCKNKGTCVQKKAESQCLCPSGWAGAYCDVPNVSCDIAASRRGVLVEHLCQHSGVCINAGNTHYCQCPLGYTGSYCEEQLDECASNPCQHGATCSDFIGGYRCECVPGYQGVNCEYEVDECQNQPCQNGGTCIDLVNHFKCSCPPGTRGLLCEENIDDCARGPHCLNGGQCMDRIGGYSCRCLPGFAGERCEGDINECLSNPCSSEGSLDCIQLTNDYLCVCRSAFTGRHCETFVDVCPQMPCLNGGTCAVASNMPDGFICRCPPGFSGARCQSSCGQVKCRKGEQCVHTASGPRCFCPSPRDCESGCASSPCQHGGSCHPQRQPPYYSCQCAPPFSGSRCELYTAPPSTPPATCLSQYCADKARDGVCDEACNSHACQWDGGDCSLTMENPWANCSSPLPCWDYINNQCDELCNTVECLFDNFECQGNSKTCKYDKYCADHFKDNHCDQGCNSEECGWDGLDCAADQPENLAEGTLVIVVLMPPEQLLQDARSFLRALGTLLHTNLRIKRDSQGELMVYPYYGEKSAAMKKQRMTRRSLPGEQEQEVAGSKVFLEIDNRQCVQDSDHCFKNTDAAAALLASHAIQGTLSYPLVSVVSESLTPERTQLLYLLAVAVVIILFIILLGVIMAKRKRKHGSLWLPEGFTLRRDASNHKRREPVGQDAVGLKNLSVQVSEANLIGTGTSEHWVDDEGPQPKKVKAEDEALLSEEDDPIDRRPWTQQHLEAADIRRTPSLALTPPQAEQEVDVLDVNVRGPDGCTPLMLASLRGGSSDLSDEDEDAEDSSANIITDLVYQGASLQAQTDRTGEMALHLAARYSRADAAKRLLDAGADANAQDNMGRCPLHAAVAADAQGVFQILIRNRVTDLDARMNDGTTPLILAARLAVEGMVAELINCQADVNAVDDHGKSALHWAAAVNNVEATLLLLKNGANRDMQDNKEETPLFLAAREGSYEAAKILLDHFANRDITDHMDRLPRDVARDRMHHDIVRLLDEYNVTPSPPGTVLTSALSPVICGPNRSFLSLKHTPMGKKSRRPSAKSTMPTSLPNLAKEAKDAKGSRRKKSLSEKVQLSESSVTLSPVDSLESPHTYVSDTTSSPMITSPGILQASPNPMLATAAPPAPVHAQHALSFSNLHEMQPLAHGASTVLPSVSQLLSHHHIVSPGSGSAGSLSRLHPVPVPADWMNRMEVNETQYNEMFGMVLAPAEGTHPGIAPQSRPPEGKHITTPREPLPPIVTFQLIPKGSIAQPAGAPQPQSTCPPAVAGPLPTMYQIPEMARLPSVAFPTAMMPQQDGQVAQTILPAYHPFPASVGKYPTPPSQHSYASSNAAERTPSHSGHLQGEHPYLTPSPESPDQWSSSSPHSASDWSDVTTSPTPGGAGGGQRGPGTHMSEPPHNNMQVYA
Sequence of Pro-neuregulin-1, membrane-bound isoform (Homo sapiens) (Q02297 whole entry, looked up, the tested form may be a part, canonical isoform): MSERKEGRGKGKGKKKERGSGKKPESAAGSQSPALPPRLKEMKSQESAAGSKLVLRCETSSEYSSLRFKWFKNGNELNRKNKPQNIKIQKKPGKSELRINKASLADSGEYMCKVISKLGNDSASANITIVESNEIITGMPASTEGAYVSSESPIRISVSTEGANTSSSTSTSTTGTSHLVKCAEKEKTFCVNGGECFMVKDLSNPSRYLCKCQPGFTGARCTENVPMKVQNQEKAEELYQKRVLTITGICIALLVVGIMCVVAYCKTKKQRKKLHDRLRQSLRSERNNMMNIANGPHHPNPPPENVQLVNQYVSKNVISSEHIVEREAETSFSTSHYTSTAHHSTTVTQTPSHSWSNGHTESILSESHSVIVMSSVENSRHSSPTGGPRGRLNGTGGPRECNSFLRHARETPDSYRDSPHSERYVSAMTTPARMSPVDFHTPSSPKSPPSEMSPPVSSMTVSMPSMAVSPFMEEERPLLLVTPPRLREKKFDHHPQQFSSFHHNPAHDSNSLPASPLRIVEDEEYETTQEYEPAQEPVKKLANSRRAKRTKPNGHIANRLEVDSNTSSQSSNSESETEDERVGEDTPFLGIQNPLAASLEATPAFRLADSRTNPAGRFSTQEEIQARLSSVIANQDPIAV
Sequence of Torsin-1A-interacting protein 2 (Homo sapiens) (Q8NFQ8 whole entry, looked up): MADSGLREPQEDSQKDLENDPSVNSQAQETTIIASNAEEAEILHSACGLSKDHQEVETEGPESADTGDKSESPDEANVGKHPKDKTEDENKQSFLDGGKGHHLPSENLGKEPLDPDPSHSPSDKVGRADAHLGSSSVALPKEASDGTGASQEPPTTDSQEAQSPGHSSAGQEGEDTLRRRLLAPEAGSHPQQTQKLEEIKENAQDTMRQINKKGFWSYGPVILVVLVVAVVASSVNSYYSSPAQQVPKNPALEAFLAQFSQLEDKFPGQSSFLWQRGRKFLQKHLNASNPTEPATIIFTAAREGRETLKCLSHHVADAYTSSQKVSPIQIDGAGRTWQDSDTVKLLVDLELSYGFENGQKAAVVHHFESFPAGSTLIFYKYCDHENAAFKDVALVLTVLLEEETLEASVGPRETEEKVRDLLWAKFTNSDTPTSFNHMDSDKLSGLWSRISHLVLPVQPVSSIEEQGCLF

Regarding `CC(CCC(=O)OC[C@H]1O[C@H](C#Cc2ccccc2)C=C[C@@H]1Oc1ccc(C)cc1)=NO[C@@H](C)c1cc(-c2c(C)cc(C)cc2C)no1`, the composite z-score in [1] was -0.0913; in test [2], -1.14; in test [3], -0.144; in test [4], -0.558; in test [5] it was -1.58; in test [6], 0.122. Further, the composite z-score in [7] is -0.525; in test [9], -0.213; in test [10], 0.312; in test [11] it was -0.187; in test [15], 0.226; in [17], -0.328. The composite z-score was -0.199 in test [18], -1.12 in test [19] and -0.296 in test [20]. Further, the z-score in test [8] is 0.87 (inactive); in [12], 0.914 (inactive); in test [13] it was 0.811 (inactive); in test [14], 0.361 (inactive); in test [16], -0.318 (inactive).

Regarding `O=C1[C@H]2[C@H]3[C@H](O)[C@H](O)CC(=NOC[C@@H](O)COCc4ccco4)[C@@H]3CC[C@H]2C(=O)N1C1CCCCC1`, the composite z-score is -0.679 in test [1]; 2.04 in test [2]; -0.16 in test [3]; -0.357 in [4]; 0.0224 in [5]; -0.459 in test [6]. Besides, the composite z-score in test [7] was 1.2; in [9], -0.045; in [10] it was 0.235; in test [11], 1.39; in test [15], 1.25; in test [17] it was -0.061. Moreover, the composite z-score amounted to 1.75 in test [18], 0.437 in test [19] and 0.0583 in test [20]. Further, the z-score in test [8] is 0.219 (inactive); in [12], 1.61 (inactive); in test [13], -0.0798 (inactive); in test [14] it was -0.133 (inactive); in [16] it was 0.61 (inactive).

Regarding `O=C1C=C[C@@H](O)[C@@H]2[C@@H]3C(=O)N(c4cccc(Oc5ccccc5)c4)C(=O)[C@@H]3CC[C@@H]12`, the composite z-score in test [1] was -0.575; in test [2], -0.285; in test [3], -0.0527; in test [4] it was -0.102; in test [5], 0.493; in test [6], -0.04. In addition, the composite z-score in test [7] is 0.588; in test [9], 0.241; in [10] it was -0.274; in test [11], 0.491; in test [15], 0.36; in test [17], -0.204. In addition, the composite z-score was 0.403 in test [18], 0.477 in test [19] and 0.0443 in [20]. Besides, the z-score in test [8] is 0.485 (inactive); in test [12], 0.162 (inactive); in test [13], -0.753 (inactive); in [14], -0.0875 (inactive); in test [16] it was 0.533 (inactive).

Turning to `CC(CCN1CCCc2nc(C)c(C)cc21)=NO[C@@H](C)c1cn([C@H](CO)Cc2ccccc2)nn1`, the composite z-score in test [1] was -0.102; in test [2], 0.417; in test [3] it was -0.0257; in [4], 0.389; in test [5] it was 0.414; in test [6], -0.19. The composite z-score in [7] is 0.28; in test [9] it was 0.4; in test [10] it was -0.277; in test [11], 0.279; in test [15], 0.577; in test [17] it was -0.114. In addition, the composite z-score in test [18] is 0.78; in test [19], 0.713; in [20] it was -0.0493. Further, the z-score was -0.0338 (inactive) in test [8]; 0.72 (inactive) in test [12]; 0.47 (inactive) in [13]; 0.672 (inactive) in [14]; 0.923 (inactive) in [16].

Turning to `COC(=O)C1=C(C)N(Cc2ccccc2)C2=C3C(=O)OCC[C@@H]3[C@@](O)(C(=O)OC)C(=O)N2[C@@H]1c1ccccc1`, the composite z-score in test [1] is -0.69; in test [2], -0.0402; in test [3], -0.118; in test [4], 0.495; in test [5], 0.346; in test [6] it was -0.143. Besides, the composite z-score is 0.0271 in [7]; -0.0464 in test [9]; 0.0139 in test [10]; -0.737 in test [11]; 0.0296 in test [15]; -0.0342 in test [17]. The composite z-score was 0.454 in [18], 0.542 in [19] and 0.0035 in test [20]. Further, the z-score in test [8] is 0.245 (inactive); in test [12] it was 0.833 (inactive); in test [13], -0.992 (inactive); in [14], -0.265 (inactive); in [16], 0.659 (inactive).
